High-throughput results (PubChem)
A selection: hits, their analogues and other compounds. The true share with any hit is near 0.97%.
MEP2 TOR yeast: alters MEP2-GFP fluorescence in TOR pathway yeast screen; S. cerevisiae MEP2-GFP strain, flow cytometry GFP, 3 h; 100% = DMSO control level; hit rate 0.51% among 330,000; AID 2016; GFP response vs DMSO, % at 10 µM;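 active = GFP response versus DMSO above a set limit, roughly screen mean plus 3 SD, cut at about 180% in these data; inconclusive = fewer than 70 cells counted for a yeast strain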;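 note: median GFP fluorescence of the barcode-gated MEP2-GFP cells per well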
GASC-1 inh: inhibitors of human GASC-1 (JMJD2C) demethylase; inhibition, % at 2.35 µM; hit rate 0.069% among 330,000; GST-JMJD2C(1-420) H3K9me3 demethylation, DELFIA europium; AID 2099; Q9H3R0;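 active = more than half of a compound's replicate wells show inhibition beyond 50%, single wells judged on their own value; inconclusive = some, but no more than half, of replicates pass 50% inhibition; inactive = no replicate passes 50% inhibition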;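 note: signal counts dimethyl H3K9 product captured on neutravidin plate; 0% = median of DMSO wells and 100% = 0.3 times that DMSO median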
Target sequence (Q9H3R0 1-420 limits assumed): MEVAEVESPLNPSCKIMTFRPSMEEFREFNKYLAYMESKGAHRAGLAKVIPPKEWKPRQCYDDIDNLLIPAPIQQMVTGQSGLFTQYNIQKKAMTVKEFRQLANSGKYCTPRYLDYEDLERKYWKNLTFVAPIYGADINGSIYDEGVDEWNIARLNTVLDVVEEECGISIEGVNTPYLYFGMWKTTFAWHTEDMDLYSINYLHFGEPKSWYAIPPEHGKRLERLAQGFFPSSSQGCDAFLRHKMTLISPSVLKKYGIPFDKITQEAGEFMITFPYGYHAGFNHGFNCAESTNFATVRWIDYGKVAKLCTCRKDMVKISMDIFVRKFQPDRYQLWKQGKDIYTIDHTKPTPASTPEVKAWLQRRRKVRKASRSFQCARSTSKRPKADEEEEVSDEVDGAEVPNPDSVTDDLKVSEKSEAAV
LAP4 TOR yeast: modulators of TOR pathway LAP4-GFP in S. cerevisiae. GFP response vs DMSO, % at 10 µM. S. cerevisiae LAP4-GFP multiplex, flow cytometry GFP, 3 h; median GFP as percent of DMSO wells. AID 2023. hit rate 0.34% among 320,000;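 active = GFP response vs DMSO above a set limit, about the screen mean plus 3 SD, cut at about 150% in these data; inconclusive = under 70 cell events counted for the yeast strain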
CIT2 TOR yeast: modulators of TOR pathway CIT2-GFP in S. cerevisiae. S. cerevisiae CIT2-GFP strain, flow cytometry, 3 h; 100 means same as DMSO wells. GFP response vs DMSO, % at 10 µM. AID 2029. hit rate 0.065% among 320,000;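 active = GFP response relative to DMSO above a set limit, near the screen mean plus 3 SD, cut at about 150% in these data; inconclusive = Fewer than 70 cells measured for a yeast strain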;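 note: ratio of well median GFP fluorescence to mean of DMSO wells on the plate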
AGP1-GFP MLPCN: yeast TOR pathway AGP1-GFP modulation | S. cerevisiae AGP1-GFP multiplex flow cytometry, 3 h; GFP as percent of DMSO wells | GFP response vs DMSO, % at 10 µM | hit rate 0.02% among 320,000;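 active = GFP response relative to DMSO above a set limit, near screen average plus 3 SD, cut at about 150% in these data; inconclusive = fewer than 70 cells counted for the yeast strain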;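 note: median GFP channel fluorescence of the gated AGP1 strain per well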
RPL19A TOR yeast: yeast TOR pathway RPL19A-GFP modulation; S. cerevisiae RPL19A-GFP strain, flow cytometry, 3 h; active compounds read low; percent response vs DMSO, % at 10 µM; hit rate 0.3% among 330,000;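 active = percent response vs DMSO below 50%; inconclusive = fewer than 70 events counted for the yeast strain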;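 note: median channel GFP fluorescence of the barcoded RPL19A-GFP strain; ratio of sample median GFP to plate DMSO average so 100% = DMSO; lower means less RPL19A-GFP as with rapamycin TOR inhibition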
* hit, by the source's call; ? = inconclusive; · = no result given; + = active, no number; [ ] = dose if it differs, or a comment.

SMILES | MEP2 TOR yeast | GASC-1 inh | LAP4 TOR yeast | CIT2 TOR yeast | AGP1-GFP MLPCN | RPL19A TOR yeast
Cc1c([N+](=O)[O-])cnc(Sc2ccccc2)c1[N+](=O)[O-] | 85.8 | 2.6 | 294.0* | 79.0 | 70.0 | 62.5
Cc1ccc(C(=O)OCC(=O)N(Cc2ccccc2)C(C)C)cc1C | 90.4 | -2.0 | 86.8 | 84.3 | 92.7 | 97.6
Cc1ccc(CN2CC(C(=O)NCCC3=CCCCC3)CC2=O)cc1 (centres undefined) | 98.2 | -0.9 | 99.8 | 89.9 | 101.3 | 95.5
Cc1ccc(-c2csc(N/N=C/c3ccco3)n2)cc1 | 109.1 | -4.3 | 114.6 | 98.8 | 91.9 | 97.5
Cc1cc(=O)[nH]c(N/N=C/c2cccs2)n1 | 308.4*[may fluoresce violet] | 1.6 | 87.5 | ? | 25.4 | 47.0*[may fluoresce violet]
CC(C)C(=O)N1CCN(c2ccccc2NC(=O)c2ccco2)CC1 | 292.4*[may fluoresce violet] | 27.0 | 88.5 | ? | ? | 39.1*[may fluoresce violet]
NC(=O)COc1cccc2cccnc12 | 110.2 | 73.6* | 100.9 | 107.8 | 106.0 | 103.4
CC(=O)Nc1ccc(NS(=O)(=O)c2cc(Cl)sc2Cl)cc1 | 104.2 | 23.1 | 110.7 | 121.5 | 116.4 | 99.6
CCc1c(O)nc(SCC(=O)NCc2ccco2)[nH]c1=O | 677.5*[may fluoresce violet] | 0.3 | 203.8*[may fluoresce violet] | ? | 27.6 | 39.3*[may fluoresce violet]
CCC(C)(C)n1nnnc1C(c1ccc(O)c(OC)c1)N1CCc2ccccc2C1 (centres undefined) | 102.5 | 9.0 | 106.3 | 151.9* | 119.6 | 90.0
CC1CCCCN1S(=O)(=O)c1ccc(S(=O)(=O)N2CCN(C)CC2)cc1 (centres undefined) | 210.1*[may fluoresce violet] | 1.8 | 83.1 | ? | ? | 52.9
Cc1ccc(F)cc1NC(=O)N1CCNC(=O)C1CC(=O)Nc1cc(Cl)ccc1Cl (centres undefined) | 103.1 | 7.8 | 117.5 | 153.8*[may fluoresce green] | 114.9 | 90.8
COc1ccc(/C=C2\Sc3ccc(C(=O)N4CCCC4)cc3N(C)C2=O)cc1OC | 113.3 | 52.7* | 103.4 | 108.8 | 105.0 | 101.1
Cc1noc(C)c1C(=O)Nc1nnc(-c2ccccc2)s1 | 230.9*[may fluoresce violet] | 7.8 | 104.0 | ? | 21.1 | 54.9
CN1/C(=C\C(=O)c2cccnc2)C(C)(C)c2ccccc21 | 100.2 | 6.5 | 101.9 | 100.7 | 89.7 | 98.2
COc1ccc2c(c1)[C@@H]1[C@H](CO2)[C@H](c2ccccc2)[C@]2(C)C(=O)NCC(=O)N12 | 102.0 | 3.7 | 97.6 | 102.8 | 106.6 | 105.5
CS(=O)(=O)c1ccc(Sc2nc3ccccc3s2)c([N+](=O)[O-])c1 | 100.4 | 18.7 | 98.5 | 100.0 | 95.9 | 100.2
N=c1c(C(=O)NCC2CCCO2)cc2c(=O)n3ccccc3nc2n1C1CCCCC1 (centres undefined) | 100.5 | -19.0 | 99.9 | 71.6 | 84.9 | 45.0*
COC(=O)c1sc(N)c(C(=O)OC)c1COC(=O)C12CC3CC(CC(O)(C3)C1)C2 | 249.0*[may fluoresce violet] | -13.4 | 78.1 | ? | 11.9 | 67.6
Cc1ccc(S(=O)(=O)/C(C#N)=C/c2c(N3CCN(Cc4ccccc4)CC3)nc3ccccn3c2=O)cc1 | 96.4 | -7.1 | 96.4 | 97.1 | 97.5 | 97.6
O=C(NCC1CCCO1)c1sc(=S)n2c1[nH]c(=O)c1ccc(C(=O)N3CCCCC3)cc12 (centres undefined) | 205.9*[may fluoresce violet] | -1.8 | 95.7 | ? | ? | 42.0*[may fluoresce violet]
CCCN(CC(=O)Nc1ccccc1OC)Cc1c(O)ccc2ccccc12 | 108.6 | -6.8 | 103.1 | 107.6 | 102.6 | 106.2
CCN(CC)c1ccc(C(=O)O)cc1 | 96.1 | -2.5 | 99.0 | 96.7 | 93.2 | 98.1
Clc1ccc(OCCn2cnc3ccccc32)c(Cl)c1 | 94.7 | 1.6 | 155.2* | 69.4 | 90.1 | 89.3
Cc1cc(=O)[nH]c(N/N=C/c2sccc2C)n1 | 106.7 | 1.6 | 100.3 | 100.9 | 105.1 | 103.7
CC(C)C(NC(=O)c1ccc(Cl)c([N+](=O)[O-])c1)C(=O)NCc1ccccn1 (centres undefined) | 104.9 | 1.8 | 89.1 | 109.6 | 96.2 | 95.4
O=S1(=O)Nc2c(ccc3cccnc23)-c2ccccc21 | 115.5 | -16.5 | 240.0* | 81.1 | 97.4 | 92.3
COc1cc2[nH]c(Cl)c([N+](=O)[O-])c2cc1OC | 272.6*[may fluoresce violet] | 0.5 | 97.2 | ? | 18.5 | 52.2
Cc1cccn2c(=O)c3cc(C(=O)NCC4CCCO4)c(=N)n(CCN4CCOCC4)c3nc12 (centres undefined) | 605.4*[may fluoresce violet] | 11.1 | 91.4 | ? | ? | 48.7*[may fluoresce violet]
